Screening results deposited in PubChem BioAssay by Sanford-Burnham Center for Chemical Genomics.
NALP3 yeast inh = inhibitors of NALP3 inflammasome in yeast | 0.39% of 330,000 active | Yeast reconstituted NLRP3/ASC/caspase-1, beta-gal luminescence, 24 h | inhibition, % at 10 µM;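 active = inhibition of 50% or more; inactive = inhibition below 50%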;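 note: plate controls were induced DMSO wells for no effect and uninduced yeast grown without galactose for full effect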
TIM10 inh = growth inhibitors of TIM10 yeast strain. S. cerevisiae TIM10 strain growth, BacTiter-Glo luminescence, 24 h. inhibition, % at 10 µM. 1.4% of 330,000 active. AID 463195;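 active = inhibition of 40% or more at the single tested concentration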;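 note: wild-type TIM10 isogenic control strain grown at permissive 25 °C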
tim23-1 inh = inhibits growth of tim23-1 mutant yeast | inhibition, % at 20 µM | S. cerevisiae tim23-1 growth, BacTiter-Glo luminescence, 24 h | 1.3% of 330,000 active;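 active = growth inhibition of the mutant yeast at or above 50%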;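 note: temperature-sensitive mutant grown at 25 °C; plate controls were DMSO-treated mutant yeast for no effect and medium wells lacking yeast for full effect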
tim10-1 inh = inhibits growth of tim10-1 mutant yeast; inhibition, % at 20 µM; S. cerevisiae tim10-1 ts strain growth, BacTiter-Glo, 24 h; 2.2% of 330,000 active;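 active = inhibition of at least 40%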;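 note: mutant grown at 25 °C; 0% = DMSO wells with yeast and 100% = wells holding no yeast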
NALP1 inh = blocks the NALP1 inflammasome reconstituted in yeast | S. cerevisiae NALP1/ASC/caspase-1 growth, X-gal OD620, 72 h | inhibition, % at 10 µM | 0.61% of 280,000 active; in the data active = inhibition mostly above about 24%, no sharp cut-off; inactive = mostly below about 32%
TIM10 conf = confirmation of TIM10 yeast growth inhibitors | inhibition, % at 10 µM | 63% of 4,600 active | AID 463215 | S. cerevisiae tim10 strain growth, BacTiter-Glo luminescence, 24 h | shares compounds with TIM10 inh;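 active = inhibition of yeast growth at or above a set limit in either of two replicates at 10 µM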;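 note: this counterscreen used the strain with wild-type TIM10; 0% = yeast with DMSO and 100% = medium wells lacking yeast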
* hit, by the source's call; / = not tested or not shown. Hits are enriched below; roughly 4% of the tested compounds scored in any of these assays.

SMILES | NALP3 yeast inh | TIM10 inh | tim23-1 inh | tim10-1 inh | NALP1 inh | TIM10 conf
O=C(CNC(=O)C1CCCCC1)Nc1cc(Cl)cc(Cl)c1 | 11 | 41* | 4 | 15 | 25 | 8
Cc1ccc(S(=O)(=O)N2[C@@H](c3ccc(Br)cc3)C(C(=O)O)=CC[C@H]2c2cccs2)cc1 | 22 | 96* | 12 | 12 | / | 5
Cc1cc2c(=O)n(Cc3ccco3)c(SCC(=O)c3ccc(Cl)s3)nc2s1 | 3 | 3 | -3 | 9 | 12 | /
CCC(CC)C(=O)Nc1cccc(-c2ccc3nncn3n2)c1 | 14 | 7 | 11 | 14 | -2 | /
CCN(CC)c1ccc(-c2n[nH]c(=S)n2-c2ccccc2)cc1 | 17 | 41* | 32 | 21 | -2 | 27
COCCn1c(N)c(N(Cc2ccccc2)C(=O)c2cc(=O)[nH]c3ccccc23)c(=O)[nH]c1=O | 10 | 41* | -7 | -9 | / | -18
COc1cc(/C=C(/C(=O)c2cccs2)c2nc3ccccc3[nH]2)ccc1O | -8 | 43* | 25 | 38 | -5 | 34*
COc1ccc(-c2sc3cc4c(cc3c2-c2ccc(OCCN3CCCCC3)cc2)OCO4)cc1 | / | 6 | 33 | 7 | / | /
O=[N+]([O-])c1ccc(O)c(C2=NNC(c3ccccc3F)C2)c1 (centres undefined) | -5 | 50* | 43 | 36 | -11 | 57*
O=S(=O)(/N=C(/Nc1cccc2ccccc12)c1ccccc1)c1cccs1 | -29 | 43* | 30 | 24 | 19 | 23
CSc1nc(-c2ccccc2)nn1C(=O)c1ccc(C)cc1 | 21 | 42* | 41 | 29 | 14 | 42*
Cc1cc(C)cc(N(CCC#N)C(=O)COC(=O)C2CCN(S(=O)(=O)c3ccc(C)c(C)c3)CC2)c1 | -1 | 7 | -2 | 1 | / | /
c1cc(-c2nnc3sc(C4CCCCC4)nn23)ccn1 | -14 | 41* | 12 | 39 | -8 | 19
C=CCN(C(=O)c1csnn1)C(C(=O)NCc1ccc(F)cc1)c1ccccc1 (centres undefined) | 22 | 22 | 13 | 13 | 21 | /
Cc1ccc2[nH]c(C(=O)NCCN3CCCC3)cc2c1 | 11 | -8 | -5 | -4 | 7 | /
Cc1cc(C)c2c(N)c3ccccc3nc2n1 | 6 | 45* | 1 | 36 | 33 | 22
O=C(O/N=C1/CCCc2occc21)c1ccc(Cl)cc1Cl | 1 | 44* | 14 | 23 | / | 38*
S=c1[nH]nc(COc2ccccc2)n1/N=C/C=C/c1ccccc1 | 22 | 20 | 7 | 16 | 17 | /
O=C(Nc1nc2nccc(-c3ccccc3)n2n1)C(Cl)(Cl)Cl | 3 | -16 | 19 | 5 | 25 | /
c1ccc(N/N=C(\Cc2ncc[nH]2)c2ccccc2)cc1 | 6 | 20 | 21 | 13 | -10 | /
COc1ccc(-c2cc(C(=O)N3CCOCC3)c3cc(C)ccc3n2)cc1 | 18 | 17 | 32 | 34 | 2 | /
C/C(=N\NC(=S)NCc1ccccc1)c1ccc(C#N)cc1 | 3 | 15 | 3 | 5 | 24 | /
Cc1ccc(Cl)cc1NC(=S)N1CCC(c2ccccc2)C1 (centres undefined) | 26 | 52* | 14 | 37 | -8 | 37*
COCC(C)n1c(C)cc(C(=O)COC(=O)c2c(C)nn(-c3ccccc3)c2C)c1C (centres undefined) | 4 | 43* | 11 | 35 | 10 | -2
CC1(C)CC(NC(=O)c2cc(S(=O)(=O)N3CCCCC3)ccc2Cl)CC(C)(C)N1 | 1 | -10 | -11 | -17 | 11 | /
SMILES | NALP3 yeast inh | TIM10 inh | tim23-1 inh | tim10-1 inh | NALP1 inh | TIM10 conf
Cc1cc(C)cc(NC(=S)NCCN2CCOCC2)c1 | -1 | 2 | 8 | 12 | / | /
COc1ccc(OC)c(CNS(=O)(=O)c2c(C)nc3scc(C)n3c2=O)c1 | -2 | 1 | 1 | -3 | 11 | /
CC(C)C(=O)Nc1ncc(Cc2ccc(Cl)cc2)s1 | 16 | 47* | 38 | 39 | -1 | 34*
Cc1cccc(-n2c(-c3csc(C)c3C)n[nH]c2=S)c1 | 27 | 44* | 28 | 39 | 22 | -20
C=CCn1c(SCC(=O)Nc2ncc(Cc3cc(Cl)ccc3Cl)s2)nnc1-c1ccncc1 | 5 | -1 | 7 | 11 | -18 | /
O=C(c1cc(-c2cccs2)on1)N1CCOCC1 | 31 | 10 | 8 | 4 | -30 | /
O=C1c2ccccc2C(=O)C1c1ccnc2ccccc12 | 7 | 49* | 25 | 20 | -42 | 39*
OCc1cccnc1 | 10 | -8 | -5 | -2 | / | /
COc1ccc(S(=O)(=O)n2nc(OC(=O)C3CCCCC3)cc2N)cc1 | 5 | 46* | 26 | 38 | 3 | -14
CCCn1cc(NC(=O)c2cc(-c3ccccc3)on2)cn1 | 47 | 43* | 41 | 28 | 6 | 41*
CC12CCC(C(=O)N(CSC(=S)N/N=C\c3ccccc3)C1=O)C2(C)C (centres undefined) | 22 | 58* | 5 | 36 | 5 | 50*
COc1ccccc1N1CCN(C(=O)c2cc(-c3ccc(C)cc3)on2)CC1 | -5 | 40* | 48 | 8 | 2 | 36*
Cn1c(N2CCN(C(=O)Nc3ccc(F)cc3)CC2)nc2ccccc21 | 14 | 7 | -2 | -11 | 12 | /
CCN(CC)c1ccc(-n2c(C)c(C(C)=O)c(C(C)=O)c2C)cc1 | 9 | 44* | 41 | 37 | -2 | 19
CC(C)NC(=O)NC(=O)COc1c(F)c(F)cc(F)c1F | -16 | 12 | 21 | 20 | 14 | /
Fc1ccc(C(c2nnnn2C2CCCC2)N2CCc3ccccc32)cc1 (centres undefined) | -15 | 45* | 26 | 30 | 6 | 18
S=C(c1cn(CCOc2ccccc2)c2ccccc12)N1CCCC1 | 11 | 50* | 28 | 29 | 13 | 32*
O=C(Nc1nccs1)c1ccc(-c2ccccc2Cl)o1 | -24 | 47* | 47 | 10 | 17 | 25
CCOc1ccc(CCNC(=O)COC(=O)c2cc(=O)[nH]c3ccccc23)cc1OCC | -3 | 9 | 9 | 6 | / | /
CSc1sc(C(=O)NNC(C)=O)c2c1C=CCC2 | 0 | 2 | -6 | -23 | 1 | /
COc1ccc2c(c1)C(=O)C(=O)N2 | 8 | -2 | 4 | 15 | 2 | /
COc1ccc(/C=C/C(=O)NCCc2c[nH]c3ccccc23)cc1OC | 23 | 53* | 5 | -35 | 9 | 9
COc1ccccc1N1CCN(C(=O)c2ccc3nc(-c4ccco4)c(-c4ccco4)nc3c2)CC1 | 21 | 41* | 20 | 26 | 8 | 15
